Source: PubChem (National Center for Advancing Translational Sciences (NCATS))
RORg inh: blocks mouse ROR gamma transcriptional activity; P51450; Drosophila S2 Gal4-RORgamma UAS-luciferase reporter, 20 h; Potency, µM (titrated, usually from 53.6 µM), for inactives: at the highest dose activity change, negative = inhibition, hits mostly inhibitors; 5.4% of 310,000 active; AID 2551; also: nearly all actives have a fitted effect of over 60% in size
Target sequence (P51450 whole entry, looked up, the tested form may be a part): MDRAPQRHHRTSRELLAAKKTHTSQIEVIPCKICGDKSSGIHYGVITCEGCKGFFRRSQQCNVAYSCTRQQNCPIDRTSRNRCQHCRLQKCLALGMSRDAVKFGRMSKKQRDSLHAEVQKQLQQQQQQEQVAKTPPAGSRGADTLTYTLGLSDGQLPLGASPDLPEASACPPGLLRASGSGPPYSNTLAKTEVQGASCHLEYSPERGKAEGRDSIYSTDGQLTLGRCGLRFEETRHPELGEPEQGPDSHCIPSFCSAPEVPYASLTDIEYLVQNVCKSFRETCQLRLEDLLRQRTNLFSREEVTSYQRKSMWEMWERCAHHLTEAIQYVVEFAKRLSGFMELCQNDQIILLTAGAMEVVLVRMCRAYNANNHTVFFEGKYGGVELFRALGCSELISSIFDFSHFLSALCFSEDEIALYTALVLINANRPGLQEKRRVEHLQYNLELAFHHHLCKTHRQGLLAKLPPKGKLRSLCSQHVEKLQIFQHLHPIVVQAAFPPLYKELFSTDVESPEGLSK
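Drosophila Schneider cells stably carrying a metallothionein-driven Gal4 DBD–ROR gamma fusion and a UAS-Photinus luciferase reporter were exposed to compound for 1 hr, then induced with copper sulfate (700 uM final) for 20 hr at ambient temperature before luminescence reading.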
Luc counter: counter-screen: inhibitors of Kinase-Glo firefly luciferase; Q27757; Kinase-Glo luciferase, ATP luminescence, 8 min; Potency, µM (titrated, usually from 38.3 µM), without a hit: at the highest dose activity change, negative = inhibition, actives largely listed as inhibitors; 0.28% of 200,000 active; also: nearly all actives have a fitted effect of over 60% in size
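Compounds were added to a substrate mix at pH 7.2 (50 mM imidazole, 10 uM ATP, within the enzyme's linear range), followed by Kinase-Glo detection reagent; luminescence was measured after 8 minutes at ambient temperature.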
VP16 counter: inhibits Gal4-VP16 luciferase reporter, ROR gamma counter-screen | Drosophila S2 Gal4-VP16 UAS-luciferase, luminescence, 20 h | Potency, µM (doses to about 53.6 µM), for the others: at the top dose activity, negative = inhibition, hits mostly inhibitors | 3.5% of 310,000 active | AID 2546;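 also: Gal4-VP16 expression switched on by copper sulfate through the metallothionein promoter; nearly all actives have a fitted effect of over 50% in size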
Active calls of the source: *; [ ] = dose if it differs, or a comment. Rows were chosen to be rich in hits. Some 6.2% of all compounds tested hit in one or more screens of this group. Calls follow the shape of the dose curve; as a rule, active = well fitted curve in the direction sought with a large enough effect; inconclusive = small, poorly fitted or top-dose-only effect, or another doubt; inactive = no such curve, though single readings can be large; an effect the other way counts as inactive or inconclusive. % is scaled to controls: 0 for no effect and ±100 for the full control effect; potency is read from the fitted curve at half-maximal effect.

`CCC1=NN(C(=O)C(=O)Nc2ccc(OC)cc2)C(O)(C(F)(F)F)C1` (stereo unspecified) gave RORg inh inconclusive, Luc counter 9% and VP16 counter -22%.
`CCCN(CCC)C(=S)NC(=O)c1ccc(-c2ccccc2)cc1` gave RORg inh 0.5µM*, Luc counter 1% and VP16 counter 0.13µM*.
For CCc1ccc(Nc2n[n+](-c3ccccc3)c(-c3ccc(OC)c(Br)c3)s2)cc1 the results were RORg inh 27% and VP16 counter 1%.
O=C(Nc1nccs1)c1ccc(F)c(S(=O)(=O)N2CCOCC2)c1 was read as RORg inh -29% and VP16 counter -24%.
Screening COc1ccc(N(C)S(=O)(=O)c2cccc(C(=O)Nc3nnc(C4CC4)s3)c2)cc1 returned RORg inh -2%, Luc counter 0% and VP16 counter -7%.
Screening COC(=O)c1nnn(-c2cc(Cl)cc(Cl)c2)c1C(=O)OC returned RORg inh 5% and VP16 counter -5%.
For O=C(Oc1c(CN2CCOCC2)cc(Cl)c2cccnc12)c1ccccc1 the results were RORg inh 1.8µM*, Luc counter 7% and VP16 counter 5µM*.
Screening O=S(=O)(c1ccc(OCC2CO2)cc1)c1ccc(OCC2CO2)cc1 (stereo unspecified) returned RORg inh -15%, Luc counter -5% and VP16 counter 3%.
For Oc1ccc(N=Nc2n[nH]c(-c3ccc(Br)cc3)n2)cc1 the results were RORg inh -29%, Luc counter 1% and VP16 counter -10%.
Cc1cccc(NC(=O)C(CCC(N)=O)NC(=O)OCc2ccccc2)c1 (stereo unspecified) was read as RORg inh 2% and VP16 counter -23%.
`COc1ccc(C(=O)NNC(=S)NC(=O)c2ccco2)cc1` gave RORg inh -12%, Luc counter 2% and VP16 counter 4%.
`Cc1cnc(C(=O)Nc2nnc(C)s2)cn1` gave RORg inh inconclusive, Luc counter 1% and VP16 counter 11%.
Screening CC(C)(C)c1ccc(C(=O)NC(=S)NNC(=O)c2cccs2)cc1 returned RORg inh 4µM*, Luc counter -2% and VP16 counter 7.1µM*.
Screening COc1ccc2nc(NC(=O)C3CCN(S(=O)(=O)c4cccc5nsnc45)CC3)sc2c1 returned RORg inh inconclusive, Luc counter -4% and VP16 counter 5%.
NC(=S)NNc1cc(Cl)cc(Cl)c1 was read as RORg inh 2.2µM*, Luc counter -3% and VP16 counter 4µM*.
For COc1ccc(OC)c(S(=O)(=O)NC2CCCCNC2=O)c1 (stereo unspecified) the results were RORg inh -4% and VP16 counter 4%.
Screening C=CCn1c(=S)[nH]c2nc3c(cc2c1=O)CCCC3 returned RORg inh 7.1µM*, Luc counter -14% and VP16 counter 7.1µM*.
Cc1ccc(NC(=O)CN(C)C(=O)COC(=O)CNS(=O)(=O)c2ccc(Br)cc2Cl)cc1 was read as RORg inh 3% and VP16 counter -8%.
CCOc1ccc(NC(=S)/C(=C(\[O-])c2ccc(C)c([N+](=O)[O-])c2)[n+]2ccccc2)cc1 was read as RORg inh -17%, Luc counter 16% and VP16 counter 2%.
O=C(NCc1ccccc1)c1ccc2ccccc2n1 was read as RORg inh 28% and VP16 counter 21%.
Screening CCNc1nc(CN2CCCCC2)nc2scc(-c3ccccc3)c12 returned RORg inh 16µM*, Luc counter 4% and VP16 counter inconclusive.
`C/C(=N\NC(=O)c1ccc([N+](=O)[O-])cc1)c1cccc([N+](=O)[O-])c1` gave RORg inh -34%, Luc counter -2% and VP16 counter -13%.
COc1ccc(C(=O)CC(=O)C(=O)Nc2ccc(C)c(C)c2)cc1 was read as RORg inh 13µM* and VP16 counter inconclusive.
Screening CC(C)(C)c1ccc(CSc2nnc(-c3ccccn3)n2Cc2ccco2)cc1 returned RORg inh inconclusive, Luc counter -4% and VP16 counter 7.1µM*.
CCOC(=O)c1ccccc1NC(=O)COC(=O)CSC(C)C(=O)Nc1cc(C)on1 (stereo unspecified) was read as RORg inh -15% and VP16 counter 0%.
For CCn1c(C)c(P(c2ccccc2)c2ccccc2)[n+]2ccccc12 the results were RORg inh 5%, Luc counter 3% and VP16 counter -3%.
`COC(=O)c1c(C)oc(C)c1S(=O)(=O)NCc1ccc(Cl)cc1Cl` gave RORg inh 18% and VP16 counter 4%.
Screening COc1cc(=O)n(C)c2c(OCC3OC(C)(C)OC3(C)C)cccc12 (stereo unspecified) returned RORg inh 18%, Luc counter -2% and VP16 counter 4%.
O=[N+]([O-])c1ccccc1S(=O)(=O)NCc1ccco1 was read as RORg inh -12%, Luc counter 2% and VP16 counter 19%.
N#CC(C#N)=C1C=CC=CN1/C(=C\c1ccccc1)C(=O)c1cccs1 was read as RORg inh 14%, Luc counter -1% and VP16 counter inconclusive.
CCOC(=O)C(C)Sc1nnc(-c2ccccc2O)n1-c1ccc(C)cc1 (stereo unspecified) was read as RORg inh 3.2µM* and VP16 counter 5.6µM*.
`O=C(COC(=O)CCS(=O)(=O)c1ccc(Cl)cc1)NCCc1ccc(Cl)cc1Cl` gave RORg inh -36%, Luc counter 5% and VP16 counter inconclusive.
For Cc1nc(C)c(C(=O)N/N=C/c2cn(C)c3ccccc23)s1 the results were RORg inh 11µM*, Luc counter -3% and VP16 counter inconclusive.
`N#C/C(=C/c1cn(CC(=O)O)c2ccccc12)C(=O)NCc1ccccc1` gave RORg inh 7%, Luc counter 0% and VP16 counter 9%.
`O=C(O)CSc1cccc[n+]1[O-]` gave RORg inh -14%, Luc counter 1% and VP16 counter 10%.
`CCCC[C@@H]1C[C@H]1C(NC(=O)c1ccccc1)c1ccc(C(F)(F)F)cc1` (stereo partly specified) gave RORg inh 16µM*, Luc counter 0% and VP16 counter inconclusive.
For O=C(NC(=S)Nc1cccc(F)c1)c1cccc([N+](=O)[O-])c1 the results were RORg inh 1.6µM* and VP16 counter 6.3µM*.
`O=C(C1CCCCC1)N1CCN(S(=O)(=O)c2cccc([N+](=O)[O-])c2)CC1` gave RORg inh -5% and VP16 counter -3%.
`CCCC1C2C(=O)N(c3ccccc3OCC)C(=O)C2ON1c1ccccc1` (stereo unspecified) gave RORg inh 10%, Luc counter 0% and VP16 counter -5%.
For C[C@H](N)C(=O)N[C@@H](C)P(=O)(O)O the results were RORg inh 0% and VP16 counter -1%.
COC(=O)[C@@H](Cc1c[nH]c2ccccc12)NC(=O)CCC(=O)c1ccc(Br)cc1 was read as RORg inh -10% and VP16 counter -12%.
For CCC(NC(=O)c1ccccc1NC(=O)c1ccc(OC)cc1)C(=O)N1CCCC1 (stereo unspecified) the results were RORg inh 16%, Luc counter -1% and VP16 counter -10%.
For CCCCCCOC1(c2ccccc2)OC(=O)c2ccccc21 (stereo unspecified) the results were RORg inh -14%, Luc counter -1% and VP16 counter -7%.
